Reference: PubChem BioAssay (NCI)
The panel holds about 83,000 compounds, 20% with a hit somewhere; the sample as a whole holds those more often.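 Compound tested at a single concentration for 48 hours in 96-well plates; a percent growth value below 10 was scored as active.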 Unmarked numbers belong to inactive results. The source made the active and inactive calls.

Legend:
Assay in all cases: NCI-60 one-dose screen, 48 h (100 = growth as untreated, 0 = no growth, -100 = all killed)
SR leukemia = settings: 10 µM
RPMI-8226 leukemia = settings: 10 µM
OVCAR-8 ovarian = settings: 10 µM
OVCAR-5 ovarian = settings: 10 µM
OVCAR-4 ovarian = settings: 10 µM
SK-OV-3 ovarian = settings: 10 µM
IGROV1 ovarian = settings: 10 µM
OVCAR-3 ovarian = settings: 10 µM
HS 578T breast = settings: 10 µM
NCI/ADR-RES ovarian = settings: 10 µM
T-47D breast = settings: 10 µM
BT-549 breast = settings: 10 µM
MDA-MB-435 melanoma = settings: 10 µM
SW-620 colon = settings: 10 µM
MCF7 breast = settings: 10 µM unless noted
HCT-116 colon = settings: 10 µM
HCC-2998 colon = settings: 10 µM
KM12 colon = settings: 10 µM

Row | SMILES | growth (SR leukemia) | growth (RPMI-8226 leukemia) | growth (OVCAR-8 ovarian) | growth (OVCAR-5 ovarian) [%] | growth (OVCAR-4 ovarian) [%] | growth (SK-OV-3 ovarian) | growth (IGROV1 ovarian) [%] | growth (OVCAR-3 ovarian) | growth (HS 578T breast) [%] | growth (NCI/ADR-RES ovarian) | growth (T-47D breast) [%] | growth (BT-549 breast) | growth (MDA-MB-435 melanoma) | growth (SW-620 colon) [%] | growth (MCF7 breast) [%] | growth (HCT-116 colon) | growth (HCC-2998 colon) [%] | growth (KM12 colon)
1 | Cc1nc2ccccc2c2nnc(SCC(=O)N(Cc3ccccc3)c3ccccc3)n12 | 67.6% | 78.8% | 100% | 95 | 91.7 | 93.8% | 71.6 | 93.4% | 93.9 | 96.1% | 76.4 | 87.2% | 96% | 93.5 | 102 | 43.1% | 110 | 129%
2 | Cc1ccc(Cl)cc1NC(=O)N(C)CCO | 113% | 97.4% | 112% | 111 | 136 | 114% | 93 | 130% | 236 | 112% | 104 | 116% | 117% | 137 | 88.7 | 112% | 104 | 120%
3 | CCCCCC(C)(CC(=O)O)CC(=O)O | 94.1% | 119% | 103% | 97.4 | 104 | 114% | 110 | 126% | 107 | 119% | 104 | 113% | 107% | 106 | 90 | 112% | 113 | 115%
4 | N#Cc1ccc(OC(=O)Nc2ccc(Cl)c(Cl)c2)cc1 | 39.4% | 5.09% (active) | 59% | 91.6 | 66.7 | 107% | 64.4 | 33.3% | 103 | 65.5% | 27.9 | 93.3% | 99.3% | 96.2 | 44.5 | 50% | 87.1 | 42.9%
5 | COc1ccc(OC)c(/C=C2\CCc3ccccc3C2=O)c1 | 31.6% | 35.7% | 65.4% | 72.9 | 70.9 | 53% | 50.9 | 9.47% (active) | 45.4 | 17.8% | 56.3 | 44.3% | -37.9% (active) | 17.4 | 12.1 | 19.3% | 73.9 | 22.8%
6 | NCCC(=O)c1ccc(Cl)cc1 | 93.8% | 110% | 101% | 118 | 110 | 95.7% | 117 | 105% | 109 | 103% | 91.4 | 109% | 110% | 102 | 110 | 102% | 97.6 | 98.1%
7 | NC(N)=Nc1cc2ccccc2c2ccccc12 | 44.3% | 33.5% | 45.9% | 95.8 | 74.4 | 80.2% | 65.2 | 73.1% | 96.4 | 95.1% | 88.1 | 81.2% | 84.8% | 76.6 | 81 | 65.9% | 95.4 | 81%
8 | CCOC(=O)CNN | 106% | 110% | 96.1% | 112 | 106 | 108% | 112 | 108% | 105 | 112% | 104 | 108% | 108% | 99.2 | 97.9 | 107% | 106 | 101%
9 | O=C(O)CCCc1ccccc1 | 96.9% | 110% | 96.7% | 104 | 117 | 110% | 121 | 121% | 118 | 103% | 101 | 105% | 98.9% | 111 | 104 | 104% | 107 | 114%
10 | O=C(O)CCC(=O)OC(C1CO1)C(OC(=O)CCC(=O)O)C1CO1 (centres undefined) | 101% | 90.4% | 95.9% | 93.4 | 107 | 96.8% | 110 | 103% | 113 | 109% | 94 | 108% | 103% | 106 | 90.6 | 99.2% | 108 | 101%
11 | N#Cc1ccc(NC(=O)Nc2cccc(C#N)c2)cc1 | 72.2% | 30.9% | 83.6% | 116 | 91.2 | 115% | 78 | 105% | 99.1 | 90.1% | 66.9 | 108% | 78.8% | 95.8 | 82.8 | 82.5% | 95.1 | 102%
12 | N=c1c(C(=O)OCc2ccccc2)ncc(CCl)n1O | 82.6% | 76.8% | 101% | 103 | 91.3 | 107% | 95 | 99.1% | 114 | 105% | 93.9 | 80.6% | 96.1% | 86.9 | 91.9 | 78.3% | 104 | 102%
13 | O=c1c2ccccc2c(Br)c(Br)c2ccccc12 | 64.4% | 88.5% | 96.6% | 113 | 82.1 | 109% | 91.4 | 108% | 107 | 60.5% | 53.5 | 82.4% | 77.6% | 29.8 | 101 | 17.8% | 103 | 105%
14 | O=[N+]([O-])c1ccc(O)c(S(=O)(=O)O)c1 | 98% | 105% | 94.4% | 93.2 | 108 | 110% | 130 | 109% | 103 | 109% | 96.5 | 128% | 109% | 104 | 102 | 101% | 112 | 111%
15 | Cc1cc(C)cc(NCCC#N)c1 | 107% | 106% | 126% | 112 | 102 | 106% | 110 | 105% | 134 | 110% | 107 | 123% | 111% | 102 | 101 | 106% | 109 | 107%
16 | COc1cc(C2c3cc4c(cc3C3OC(=O)C2C3CO)OCO4)cc(OC)c1OC (centres undefined) | 4.01% (active) | 18.3% | 3.3% (active) | 27.1 | 28.3 | -7.31% (active) | 13.7 | -21.9% (active) | 33.8 | -2.7% (active) | 70.6 | -24.4% (active) | -45% (active) | 23.1 | 17 | 7.29% (active) | 19 | 1.84% (active)
17 | COc1cccc(/C=N/NC(=S)NC2CC3CCC2C3)c1O (centres undefined) | 3.68% (active) | 46.8% | 40.5% | 85.1 | 19.2 | 46.2% | 67 | 6.8% (active) | 25.8 | 15.4% | 35.7 | 79.8% | 76.4% | 57.9 | 37.8 | 24.8% | 96.3 | 69.1%
18 | O=C1C[C@H](c2ccccc2)[C@H](c2ccccc2)C1 | 99.2% | 83.2% | 109% | 95.8 | 105 | 102% | 112 | 118% | 112 | 106% | 99.1 | 93.7% | 108% | 109 | 99.1 | 99.1% | 104 | 115%
